The source of these data is PubChem BioAssay (Tox21).

Experiment [1] has as its target Progesterone receptor (Homo sapiens) (UniProt P06401). As to the kind of experiment: qHTS assay to identify small molecule agonists of the progesterone receptor (PR) signaling pathway (AID 1346784; calls by dose curve; further: nearly all actives have a fitted effect of over 30% in size). The procedure, abridged: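 PR-UAS-bla HEK 293T cells (beta-lactamase reporter under UAS) in 2% charcoal-stripped FBS, dosed with 23 nL compound after 6 hr, incubated 16hr at 37C. LiveBLAzer B/G FRET substrate added, fluorescence read after 2 hours.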

The target is the same in experiment [2]. The experiment in a line: qHTS assay to identify small molecule antagonists of the progesterone receptor (PR) signaling pathway (AID 1346795; active means well fitted inhibition curve with a large enough effect in the signal ratio in the repeat runs, not every such curve was filed as active; the % refers to the signal ratio). The procedure, abridged: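 PR-UAS-bla HEK293T cells with beta-lactamase reporter under UAS control, in 2% charcoal-stripped FBS, treated with compounds plus 1 nM promegestone (R5020, final) for 16 hr at 37C. Read-out: FRET beta-lactamase substrate fluorescence after 2 hr at room temperature.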
A general note: qHTS replaces the single test concentration by a dilution series.

The nature of experiment [3]: qHTS assay to identify small molecule antagonists of the progesterone receptor (PR) signaling pathway - cell viability counter screen (AID 1346798). Further: series mostly up to about 92 µM; nearly all actives have a fitted effect of over 50% in size. The method, boiled down: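 PR-UAS-bla HEK293T cells, 3,000/well in 2% charcoal-stripped FBS medium, dosed with compounds plus R5020 agonist and incubated 16 h at 37C. Viability then measured in the same wells by CellTiter-Glo luminescence after 30 min at RT.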

Experiment [4] in a line: qHTS assay to identify small molecule antagonists of the TGF-beta/Smad signaling pathway - cell viability counter screen (AID 1346824). Further: nearly all actives have a fitted effect of over 50% in size. The procedure, abridged: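 Cytotoxicity counter-screen run in the same wells as the beta-lactamase Smad reporter read: CellTiter-Glo luminescence after 30 min at room temperature. HEK 293T SBE-bla cells had 5 hr compound exposure at 37 C with TGF-beta1 (0.25 ng/mL stock).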

Experiment [5] is described as follows: qHTS assay to identify small molecule agonists of the TGF-beta/Smad signaling pathway - cell viability counter screen (AID 1346829). Further: top concentration of the series differs between compounds; nearly all actives have a fitted effect of over 45% in size. The procedure, abridged:
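CellTiter-Glo luminescence readout; SBE-bla HEK 293T cells, overnight plating, compound 5 hr at 37 C/5% CO2, then bla substrate 2 hr RT, then CellTiter-Glo 30 min RT.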

A short description of experiment [6]: qHTS assay to identify small molecule agonists of the TGF-beta/Smad signaling pathway (AID 1346859; active means well fitted activation curve with a large enough effect in the signal ratio in the repeat runs, not every such curve was filed as active; the % refers to the signal ratio; further: series mostly up to about 77 µM). The procedure, abridged:
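SBE-bla HEK293T cells plated overnight, then compound exposure for 5 h at 37 C. Beta-lactamase reporter read with LiveBLAzer B/G FRET substrate after 2 h at room temperature, fluorescence at 405 nm excitation, 460/530 nm emission.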

For experiment [7], the target named is Thyrotropin-releasing hormone receptor (Homo sapiens) (UniProt P34981). The experiment in a line: qHTS assay to identify small molecule antagonists of the thyrotropin-releasing hormone receptor (TRHR) signaling pathway (AID 1346877; active means well fitted inhibition curve with a large enough effect in the repeat runs, not every such curve was filed as active; further: series mostly up to about 51 µM). The method, boiled down: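 Screening used HEK293 cells engineered with TRHR, with a brief 5 min room-temperature compound exposure preceding addition of TRH to 1 nM. The read-out was kinetic calcium-dye fluorescence, concentration-response from 15 doses in triplicate.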

Experiment [8] shares this target. As to the kind of experiment: qHTS assay to identify small molecule agonists of the thyrotropin-releasing hormone receptor (TRHR) signaling pathway (AID 1346891; calls by dose curve; further: series mostly up to about 58 µM). The procedure, abridged:
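HEK293 cells expressing TRHR plated 18 h at 37 C/5% CO2, calcium dye-loaded 2 h at 37 C, then compound added (agonist mode); kinetic calcium fluorescence read 3 min at 1 s intervals; 15 concentrations in triplicate.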

Experiment [9] can be described thus: Human pregnane X receptor (PXR) small molecule agonists, qHTS cell viability counter screen (AID 1346977). Further: nearly all actives have a fitted effect of over 50% in size. The procedure, abridged:
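PXR-Luc HepG2 cells (2,000/well, 5% charcoal-stripped FBS) preincubated 5 hr, then exposed to compounds 24 hr at 37 C. Viability read in the same wells by CellTiter-Fluor fluorescence, reagent added at 23 hr, 1 hr incubation.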

Experiment [10] can be described thus: Caspase-3/7 induction in HepG2 cells by small molecules, qHTS assay (AID 1346978). Further: nearly all actives have a fitted effect of over 15% in size. The procedure, abridged: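 Caspase-3/7 induction was measured by Caspase-Glo 3/7 luminescence (30 min, room temperature) after a 17 hr compound exposure of wild-type HepG2 cells seeded at 2,000 per well and pre-incubated 5 hr.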
Experiment [11] can be described thus: Caspase-3/7 induction in CHO-K1 cells by small molecules, qHTS cell viability counter screen (AID 1346979). Further: nearly all actives have a fitted effect of over 35% in size. The method, boiled down: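 Wild-type CHO-K1 cells (1,500/well) treated with compound after 5 h plating; after 16 h at 37C, viability read as CellTiter-Fluor fluorescence following 1 h reagent incubation, in the same wells as the caspase read.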
The nature of experiment [12]: Caspase-3/7 induction in CHO-K1 cells by small molecules, qHTS assay (AID 1346980). Further: nearly all actives have a fitted effect of over 15% in size. The method, boiled down:
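Luminescent Caspase-Glo 3/7 read (30min, room temperature) quantified apoptosis induction. Cells were wild-type CHO-K1, treated with compound for 17hr at 37 C and 5% CO2.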

For experiment [13], the target named is Nuclear receptor subfamily 1 group I member 2 (Homo sapiens) (UniProt O75469). As to the kind of experiment: Human pregnane X receptor (PXR) small molecule agonists, qHTS assay (AID 1346982). Further: nearly all actives have a fitted effect of over 35% in size. Further: potency means the concentration at half of the fitted maximal effect. The method, boiled down: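 We seeded PXR-Luc HepG2 cells in assay medium containing 5% charcoal-stripped FBS, added compounds 5 hr later, incubated 24 hr, and read luminescence with ONE-Glo reagent.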

In experiment [14] the target is Cytochrome P450 2D6 (Homo sapiens) (UniProt P10635). The experiment in a line: Cytochrome P450 Family 2 Subfamily D Member 6 (CYP2D6) small molecule antagonists: luciferase reporter qHTS assay (AID 1671196). Further: nearly all actives have a fitted effect of over 50% in size. Further: potency means the concentration at half of the fitted maximal effect. The method, boiled down: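 Luminescence (RLU), read 20 min after detection reagent, indicated CYP2D6 conversion of proluciferin to luciferin during a 1 h NADPH-dependent reaction at room temperature.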
In general terms: Reporter assays use an easily measured gene product as a stand-in for the process of interest.

The target in experiment [15] is Cytochrome P450 2C19 (Homo sapiens) (UniProt P33261). The experiment in a line: Cytochrome P450 Family 2 Subfamily C Member 19 (CYP2C19) small molecule antagonists: luciferase reporter qHTS assay (AID 1671197). Further: nearly all actives have a fitted effect of over 65% in size. Further: potency means the concentration at half of the fitted maximal effect. The method, boiled down:
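Enzyme-substrate mix with proluciferin substrate (P450-Glo CYP2C19 system) preincubated with compounds 10 min at room temperature; NADPH regeneration solution added, 37C for 1 h; detection reagent stops reaction, luminescence read after 20 min. Ketoconazole positive control.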

Experiment [16] is described as follows: qHTS assay to identify small molecule agonists of the progesterone receptor (PR) signaling pathway - cell viability counter screen (AID 1346799; calls by dose curve; further: nearly all actives have a fitted effect of over 45% in size). The procedure, abridged:
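Counter screen in the PR-UAS-bla HEK293T wells (2% charcoal-stripped FBS, 16 h compound exposure at 37 C) after the bla read. CellTiter-Glo added, 30 min at room temperature, luminescence read as cell viability.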

Experiment [17] can be described thus: Caspase-3/7 induction in HepG2 cells by small molecules, qHTS cell viability counter screen (AID 1346981). Further: series mostly up to about 92 µM; nearly all actives have a fitted effect of over 30% in size. The procedure, abridged: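 Multiplexed with the caspase-3/7 assay: HepG2 cells, 16 hr compound treatment, CellTiter-Fluor viability detection by fluorescence.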
In experiment [18] the target is Nuclear receptor subfamily 1 group I member 2 (Rattus norvegicus) (UniProt Q9R1A7). As to the kind of experiment: Rat pregnane X receptor (rPXR) activation by small molecules, qHTS assay (AID 1346983). Further: nearly all actives have a fitted effect of over 20% in size. As to conditions: rPXR luciferase reporter cells, One-Glo luminescence, 24 h; hits give high values. The procedure, abridged: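 Luminescent readout (One-Glo luciferase, 30 min room temperature) followed 24 hr compound treatment at 37 C of rPXR cells plated 2,000 per well and preincubated 5hr; qHTS format with compounds delivered in DMSO.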

Experiment [19] concerns the target Nuclear receptor subfamily 1 group I member 2 (Homo sapiens) (UniProt O75469). The experiment in a line: CYP3A4 induction through human pregnane X receptor (PXR) by small molecules, qHTS assay (AID 1346984). Further: nearly all actives have a fitted effect of over 40% in size. The method, boiled down:
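qHTS, concentration-response format: HepG2 DPX-2 line, PXR/CYP3A4-luc. Exposure 24 h, 37C. Substrate Luciferin-IPA 3uM final, 3 h. Detection One-Glo, 30 min RT.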

Inconclusive results are not listed. Activity calls are given as the source filed them. Unless noted, the call rests on the fitted dose curve; in most records, active means well fitted curve in the direction sought with a large enough effect in the repeat runs; inconclusive means weak or mixed curves; inactive means no such curve, though single readings can be large; an effect the other way counts as inactive or inconclusive.
On the % scale 0 is the no-effect control and ±100 the full control effect.

Sequence of Thyrotropin-releasing hormone receptor (Homo sapiens) (P34981 whole entry, looked up): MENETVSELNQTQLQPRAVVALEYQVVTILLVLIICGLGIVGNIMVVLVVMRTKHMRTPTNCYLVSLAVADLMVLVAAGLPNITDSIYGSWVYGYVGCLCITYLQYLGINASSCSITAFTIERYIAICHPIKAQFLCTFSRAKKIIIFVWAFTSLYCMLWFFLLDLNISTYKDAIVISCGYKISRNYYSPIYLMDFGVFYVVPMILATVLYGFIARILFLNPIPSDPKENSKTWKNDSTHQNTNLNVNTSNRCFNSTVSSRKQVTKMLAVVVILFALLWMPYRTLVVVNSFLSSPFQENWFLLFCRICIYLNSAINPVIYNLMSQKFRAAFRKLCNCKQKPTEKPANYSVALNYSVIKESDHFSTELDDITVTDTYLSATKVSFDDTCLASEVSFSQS
Sequence of Nuclear receptor subfamily 1 group I member 2 (Homo sapiens) (O75469 whole entry, looked up): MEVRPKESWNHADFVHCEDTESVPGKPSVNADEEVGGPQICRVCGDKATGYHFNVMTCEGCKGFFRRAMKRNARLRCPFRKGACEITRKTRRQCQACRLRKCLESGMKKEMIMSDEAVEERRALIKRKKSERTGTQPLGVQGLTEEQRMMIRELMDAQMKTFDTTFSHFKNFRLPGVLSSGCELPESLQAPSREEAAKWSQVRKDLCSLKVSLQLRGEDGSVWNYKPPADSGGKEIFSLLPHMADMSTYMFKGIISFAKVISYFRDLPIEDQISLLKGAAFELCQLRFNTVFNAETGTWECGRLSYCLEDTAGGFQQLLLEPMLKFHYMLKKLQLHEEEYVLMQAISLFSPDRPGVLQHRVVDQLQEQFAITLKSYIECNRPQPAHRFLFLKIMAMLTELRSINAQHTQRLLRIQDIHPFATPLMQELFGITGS
Sequence of Cytochrome P450 2D6 (Homo sapiens) (P10635 whole entry, looked up): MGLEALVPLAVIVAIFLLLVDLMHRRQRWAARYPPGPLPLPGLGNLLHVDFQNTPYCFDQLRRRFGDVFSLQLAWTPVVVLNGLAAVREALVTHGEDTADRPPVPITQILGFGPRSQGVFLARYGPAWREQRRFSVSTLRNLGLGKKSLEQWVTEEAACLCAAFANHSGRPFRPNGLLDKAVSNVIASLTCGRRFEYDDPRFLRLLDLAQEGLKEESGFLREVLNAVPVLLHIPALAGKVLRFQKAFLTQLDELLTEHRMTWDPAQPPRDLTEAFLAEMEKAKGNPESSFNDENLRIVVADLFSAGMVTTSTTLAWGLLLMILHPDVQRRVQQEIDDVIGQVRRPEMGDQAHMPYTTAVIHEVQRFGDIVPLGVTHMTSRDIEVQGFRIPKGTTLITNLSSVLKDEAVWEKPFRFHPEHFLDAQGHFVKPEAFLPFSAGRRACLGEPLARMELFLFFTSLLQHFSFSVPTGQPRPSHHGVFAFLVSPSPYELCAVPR
Sequence of Cytochrome P450 2C19 (Homo sapiens) (P33261 whole entry, looked up): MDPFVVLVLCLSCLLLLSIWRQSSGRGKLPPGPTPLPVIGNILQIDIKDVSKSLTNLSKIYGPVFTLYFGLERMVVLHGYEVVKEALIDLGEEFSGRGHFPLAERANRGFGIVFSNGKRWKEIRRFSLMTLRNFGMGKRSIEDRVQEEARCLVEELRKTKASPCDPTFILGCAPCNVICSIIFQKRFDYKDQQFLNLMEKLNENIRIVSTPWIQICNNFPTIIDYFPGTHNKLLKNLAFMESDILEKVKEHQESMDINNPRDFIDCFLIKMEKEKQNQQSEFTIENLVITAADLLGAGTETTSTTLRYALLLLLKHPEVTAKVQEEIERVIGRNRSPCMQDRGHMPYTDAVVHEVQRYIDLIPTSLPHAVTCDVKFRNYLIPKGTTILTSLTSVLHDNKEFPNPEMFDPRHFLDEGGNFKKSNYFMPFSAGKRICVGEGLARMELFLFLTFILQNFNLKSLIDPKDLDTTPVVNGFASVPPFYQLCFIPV
Sequence of Progesterone receptor (Homo sapiens) (P06401 whole entry, looked up): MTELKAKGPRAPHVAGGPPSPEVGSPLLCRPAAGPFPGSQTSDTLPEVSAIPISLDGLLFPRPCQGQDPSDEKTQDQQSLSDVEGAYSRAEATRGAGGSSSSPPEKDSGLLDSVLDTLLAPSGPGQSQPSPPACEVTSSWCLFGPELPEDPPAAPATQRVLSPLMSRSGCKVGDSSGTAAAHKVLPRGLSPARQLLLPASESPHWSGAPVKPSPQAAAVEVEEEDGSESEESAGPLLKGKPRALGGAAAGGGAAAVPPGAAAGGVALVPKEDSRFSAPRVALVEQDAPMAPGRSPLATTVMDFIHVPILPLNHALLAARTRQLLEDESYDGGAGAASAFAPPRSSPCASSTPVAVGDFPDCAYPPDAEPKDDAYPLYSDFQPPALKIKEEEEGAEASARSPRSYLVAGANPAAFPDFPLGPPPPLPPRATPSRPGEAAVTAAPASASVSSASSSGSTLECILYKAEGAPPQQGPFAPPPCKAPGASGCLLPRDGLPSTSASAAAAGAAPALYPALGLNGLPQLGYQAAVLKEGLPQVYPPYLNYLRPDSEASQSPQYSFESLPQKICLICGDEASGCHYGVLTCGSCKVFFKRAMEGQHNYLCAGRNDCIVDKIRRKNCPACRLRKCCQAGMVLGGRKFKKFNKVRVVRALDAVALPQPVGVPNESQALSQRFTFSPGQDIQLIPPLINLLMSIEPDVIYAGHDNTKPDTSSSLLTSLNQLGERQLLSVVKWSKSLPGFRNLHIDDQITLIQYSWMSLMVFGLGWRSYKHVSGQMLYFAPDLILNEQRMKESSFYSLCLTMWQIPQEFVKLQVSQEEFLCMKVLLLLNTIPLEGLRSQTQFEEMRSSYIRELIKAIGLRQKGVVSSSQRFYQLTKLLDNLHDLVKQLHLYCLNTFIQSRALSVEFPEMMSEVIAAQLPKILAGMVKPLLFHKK
Sequence of Nuclear receptor subfamily 1 group I member 2 (Rattus norvegicus) (Q9R1A7 whole entry, looked up): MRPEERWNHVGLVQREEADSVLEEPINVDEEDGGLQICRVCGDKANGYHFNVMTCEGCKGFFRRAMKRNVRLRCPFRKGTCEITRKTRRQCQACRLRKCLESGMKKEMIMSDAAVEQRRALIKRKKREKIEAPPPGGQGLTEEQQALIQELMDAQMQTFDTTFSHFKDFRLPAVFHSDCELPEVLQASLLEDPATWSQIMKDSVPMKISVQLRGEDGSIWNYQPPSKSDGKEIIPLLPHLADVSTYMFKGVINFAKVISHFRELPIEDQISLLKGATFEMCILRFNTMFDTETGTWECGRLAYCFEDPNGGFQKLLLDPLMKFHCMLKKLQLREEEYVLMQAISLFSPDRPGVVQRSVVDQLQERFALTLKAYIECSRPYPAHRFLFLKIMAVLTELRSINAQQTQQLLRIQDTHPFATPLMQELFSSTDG

With `CC(C)NC(=O)NC(C)C`, the Potency entry in experiment [1], in experiment [2], in experiment [3], in experiment [4], in experiment [9] and in [10] was “inactive” in each case. Further, the Potency result in [11], in experiment [13], in experiment [14] and in experiment [15] was “inactive” in each case. Moreover, the compound was called inactive in experiment [5], in [6], in experiment [7], in experiment [8] and in [12].

With `CCN(Cc1ccncc1)C(=O)C(CO)c1ccccc1` (stereo not drawn), the Potency result in [1], in experiment [2], in experiment [16], in [4], in [9] and in experiment [10] was “inactive” in each case. For the same compound, the Potency entry in experiment [11] and in experiment [17] was “inactive” each time. Besides, the call in experiment [5], in experiment [6], in experiment [7], in [8] and in [12] was inactive.

Turning to `C[C@H]1C[C@@H](O)CC(C)(C)C1`, the Potency result in [1], in [2], in experiment [3], in [4], in experiment [10] and in experiment [11] was “inactive” throughout. For the same compound, the Potency entry in [17], in [13], in [14] and in experiment [15] was “inactive” each time. The outcome in [5], in [6], in experiment [7], in experiment [8] and in experiment [12] was inactive.

As to `Cc1ccc(C#N)cc1`, the Potency entry in experiment [1], in [2], in experiment [3], in experiment [4], in experiment [9] and in [10] was “inactive” throughout. The Potency entry in experiment [11], in experiment [17], in experiment [13] and in experiment [14] was “inactive” each time. The result in [5], in [6], in experiment [7], in experiment [8] and in experiment [12] was inactive. The Potency in [15] was 34.4 µM (active).

In the case of `CN1N=C(C(N)=O)CCC1=O`, the Potency entry in [1], in experiment [2], in [3], in [4], in experiment [9] and in experiment [10] was “inactive” throughout. In addition, the Potency entry in [11], in [17], in experiment [13], in experiment [14] and in [15] was “inactive” each time. Moreover, the compound was called inactive in [5] and in [6].

As for `CC(=O)CC(C)C`, the Potency result in [1], in [2], in experiment [3], in [4], in experiment [9] and in [10] was “inactive” each time. Further, the Potency entry in experiment [11], in [17], in [13], in experiment [14] and in experiment [15] was “inactive” each time. Also, the compound was called inactive in experiment [5], in [6] and in experiment [12].

On to `CC(C)NCCCC1(C(N)=O)c2ccccc2-c2ccccc21`, for which the Potency result in experiment [1], in experiment [2], in experiment [3], in experiment [4], in experiment [9] and in [10] was “inactive” each time. Also, the Potency result in [11], in experiment [17] and in experiment [15] was “inactive” each time. The compound was classed as inactive in experiment [5], in experiment [6], in [8] and in experiment [12]. The Potency in experiment [13] was 23.7 µM (active); in experiment [14] it was 2.45 µM (active).

Turning to `CCO[Si](CCC1CCC2OC2C1)(OCC)OCC` (stereo not drawn), the Potency entry in experiment [1], in experiment [2], in experiment [3], in experiment [4], in experiment [9] and in experiment [10] was “inactive” in each case. Also, the Potency result in experiment [11], in experiment [13], in [14] and in [15] was “inactive” each time. Besides, the compound was classed as inactive in experiment [5], in experiment [6], in [8] and in [12].

On to `O=C(O)c1ccccc1OP(=O)(O)O`, for which the Potency result in experiment [1], in experiment [2], in experiment [3], in [4], in [10] and in experiment [17] was “inactive” throughout. Further, the Potency result in experiment [13] and in experiment [15] was “inactive” throughout. For the same compound, the call in experiment [5], in experiment [6], in experiment [7] and in experiment [8] was inactive.

With `O=C1OC(=O)C2CCCCC12` (stereo not drawn), the Potency entry in [1], in experiment [2], in experiment [3], in [4], in experiment [9] and in [10] was “inactive” in each case. In addition, the Potency entry in [17], in experiment [13], in [14] and in [15] was “inactive” in each case. For the same compound, the outcome in [5] and in experiment [6] was inactive.

Consider `CN(C)CCCSc1ccccc1NC(=O)/C=C/c1ccccc1`, for which the Potency entry in experiment [1], in [2], in experiment [3], in experiment [4], in [9] and in experiment [10] was “inactive” each time. In addition, the Potency entry in [11], in experiment [17] and in experiment [19] was “inactive” each time. Besides, the compound was classed as inactive in experiment [5], in experiment [6], in [8] and in [12]. Further, the max activation in experiment [18] is 2.69% (inactive). Moreover, the Potency in [14] is 0.389 µM (active); in experiment [15], 38.9 µM (active).

As to `O=C(c1ccccc1)C1CCCCC1`, the Potency entry in experiment [1], in experiment [2], in [3], in experiment [4], in experiment [9] and in [10] was “inactive” in each case. The Potency entry in experiment [11], in experiment [17], in [13] and in experiment [14] was “inactive” throughout. Moreover, the compound was called inactive in [5], in experiment [6], in experiment [7], in [8] and in experiment [12]. Besides, the Potency in [15] is 71 µM (active).

For `O=[N+]([O-])c1ccc(F)cc1F`, the Potency result in experiment [1], in experiment [2], in experiment [3], in [4], in experiment [9] and in experiment [10] was “inactive” throughout. Moreover, the Potency result in experiment [11], in experiment [13], in [14] and in experiment [15] was “inactive” throughout. Moreover, the compound was classed as inactive in experiment [5] and in experiment [6].
